Only some compounds are listed: those with a hit (about 14% of all), similar ones and a draw of the others.
Pf growth 96h: P. falciparum growth inhibition at 96 hours; P. falciparum luciferase reporter growth, 96 h; Potency, µM (top dose mostly 28.7 µM), without a hit: at the top dose activity change, negative = inhibition, most hits filed as inhibitors; actives 6.9% (n = 320,000); AID 504834; also: potency is read from the fitted curve at half-maximal effect
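Parasite growth measured via integrated firefly luciferase reporter in P. falciparum. Infected erythrocytes at 2% hematocrit, 0.05% parasitemia final were treated 96 hours at 37 C under 5% CO2, and luminescence was read.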
Giardia FBPA inh: inhibitors of Giardia lamblia fructose-1,6-bisphosphate aldolase; A8B2U2; purified Giardia FBPA; Potency, µM (top dose mostly 59.6 µM), inactives show top-dose activity, negative = inhibition, usual class: inhibitors; actives 0.71% (n = 290,000); AID 2451; also: potency is read from the fitted curve at half-maximal effect; nearly all actives have a fitted effect of over 55% in size
Target sequence (A8B2U2 whole entry, looked up): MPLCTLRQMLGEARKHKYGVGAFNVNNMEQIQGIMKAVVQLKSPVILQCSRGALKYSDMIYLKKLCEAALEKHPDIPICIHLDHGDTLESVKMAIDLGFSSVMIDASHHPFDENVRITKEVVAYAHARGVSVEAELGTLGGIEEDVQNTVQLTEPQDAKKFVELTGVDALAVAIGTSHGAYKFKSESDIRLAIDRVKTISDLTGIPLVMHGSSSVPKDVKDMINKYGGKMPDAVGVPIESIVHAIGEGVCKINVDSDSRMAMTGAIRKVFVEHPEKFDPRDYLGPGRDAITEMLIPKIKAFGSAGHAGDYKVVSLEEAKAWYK
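40 nM FBPA preincubated 10 min at RT with compound (up to 57.5 uM final), then substrate plus GAPDH/TPI/NAD/arsenate coupling and diaphorase/resazurin added. Fluorescence read after 20 min at RT, 525/598 nm.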
Pf growth 48h: inhibits P. falciparum growth in the first generation, 48 h | P. falciparum luciferase growth in erythrocytes, 48 h | Potency, µM (highest dose often 28.7 µM), for inactives: at the highest dose activity change, negative = inhibition, usual class: inhibitors | actives 5.9% (n = 310,000); also: potency is read from the fitted curve at half-maximal effect
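In quantitative HTS format, infected erythrocytes bearing luciferase-reporter parasites were treated for a single generation at 37 C. Luminescence after adding detection reagent served as the growth measure.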
HCMV inh: blocks human cytomegalovirus replication. activity change, negative = inhibition, % at 57.5 µM. HFF cells, HCMV-luciferase reporter, 72 h; hits give low values. actives 4.5% (n = 410,000); in the data active = activity change below about -60%; inconclusive = no clear call, values can overlap the other calls; inactive = above about -39%
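Cell-based, HFFs, 1000 cells/well, 16 h 37C; cpds in DMSO + HCMV-luc, MOI 1 PFU/cell; 72 h 37C; OneGlo luminescence after 5 min RT; norm. to buffer vs Salinomycin 10uM.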
Sm TGR block: S. mansoni TGR enzyme inhibition; Potency, µM (doses to about 114 µM), for the others: at the highest dose activity change, negative = inhibition, actives largely listed as inhibitors; Q962Y6; actives 3% (n = 360,000); purified TGR, DTNB reduction, TNB absorbance 405 nm; also: potency is read from the fitted curve at half-maximal effect; nearly all actives have a fitted effect of over 60% in size
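TGR 20 nM + NADPH 100 uM (dispensed conc.), cpd preinc 15 min RT; start with NADPH (500 uM addition) then DTNB (15 mM addition). Kinetic TNB absorbance, 405 nm filter. Four-parameter Hill fit across titration.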
* hit, by the source's call; ? = inconclusive; · = no result shown; [ ] = another dose, or the depositor's remark. Unless noted, calls follow the shape of the dose curve; as a rule, active = well fitted curve in the direction sought with a large enough effect; inconclusive = small, poorly fitted or top-dose-only effect, or another doubt; inactive = no such curve, though single readings can be large; an effect the other way counts as inactive or inconclusive. % is scaled to controls: 0 for no effect and ±100 for the full control effect.

SMILES	Pf growth 96h	Giardia FBPA inh	Pf growth 48h	HCMV inh	Sm TGR block
CCOC(=O)[C@]12Cc3c(cc(OC)c(OC)c3OC)[C@H]1N(C1CCCCC1)C(=O)c1ccccc12	·	·	·	-102*	·
COc1ccc(C2/C=C\CN3CCC[C@H]3C(=O)N2Cc2ccc(F)cc2)cc1 (some centres undefined)	·	·	·	13	·
C=CCNc1nc(NCc2ccccc2)c(C#N)c2c1CN(C)CC2	27%	?	?	-30	-2%
CN1CCN(c2nc(-c3ccncc3)nc3ccccc23)CC1	·	3%	9.3µM*	-21	-6%
CCCN(CCC)c1nc(-c2ccccn2)nc2ccccc12	0.33µM*	16%	0.83µM*	-100*	-1%
Cc1ccc(C2CC(c3cccs3)=NN2C(=O)CSc2nc(=O)n3ccc(C)cc3n2)cc1 (centres undefined)	?	·	8.3µM*	?	5%
O=C(Nc1cccc(S(=O)(=O)N2CCOCC2)c1)c1cc([N+](=O)[O-])ccc1N1CCOCC1	-1%	·	-8%	-8	2%
O=C1NC(=Nc2cccnc2)S/C1=C\c1cccc(F)c1	7%	6%	22%	-11	-9%
Cc1ccccc1NC(=O)c1c(C)oc2ccc(O)c(CN3CCC(C)CC3)c12	·	·	·	-28	3%
CCCCNc1nc(C)nc2c1nc(-c1ccccc1)n2CC(C)(C)CN(C)C	·	3%	·	·	·
CCN1CCN(CCNC(=O)CCc2c(C)c3c(C)nn(-c4ccccc4)c3n(C)c2=O)CC1	11%	·	?	·	-20%
CCOc1ccc(S(=O)(=O)N(CC(=O)NCc2ccncc2)c2ccc(C)cc2)cc1	?	2%	-11%	14	-20%
CCCCCCCC/C=C\CCCCCCCC(=O)OC[C@@H](O)COP(=O)(O)O	·	4%	·	·	·
N[C@@H](Cc1cc(Br)c(O)c(Br)c1)C(=O)O	0%	?	-5%	·	25µM*
O=C(CSc1ccc2c(c1)OCCO2)NCc1ccco1	34%	-7%	-2%	44	20µM*
NC(=O)c1sc2nc3c(c(-c4ccco4)c2c1N)CCCC3	47%	4%	19%	-64*	-22%
CN(C(=O)CCN1C(=O)/C(=C/c2ccccc2)SC1=S)C1CCS(=O)(=O)C1 (centres undefined)	2.6µM*	·	?	-12	11%
COc1cc(-c2ccccc2)[nH]c(=S)n1	7.4µM*	·	35%	-6	7%
Cc1ccc(S(=O)(=O)N(CCCO)CC(O)CON=C2c3ccccc3-c3ccccc32)cc1 (centres undefined)	9.3µM*	-2%	?	31	3%
O=c1cc(C(F)(F)F)[nH]c2c(C(F)(F)F)cccc12	-17%	-6%	10%	·	-1%
O=[N+]([O-])c1ccc2c(c1)Cc1cc(F)ccc1-2	·	·	·	-94*	·
CCOC(=O)C(=O)C1=C(N2CCOCC2)/C(=C\c2ccc(F)cc2)CC1	39%	-9%	14%	?	28µM*
CC(=O)c1cccc(NC(=O)c2nc(-c3ccccc3)n(-c3ccccc3C)n2)c1	·	·	·	12	0%
O=C(COc1ccc2ccccc2c1)NNC(=O)c1cnccn1	9.3µM*	4%	15µM*	-15	-2%
CCCOC(=O)C[N+](C)(C)CCOC1CC2CCC1(C)C2(C)C (centres undefined)	1.5µM*	-4%	1.9µM*	?	-5%
SMILES	Pf growth 96h	Giardia FBPA inh	Pf growth 48h	HCMV inh	Sm TGR block
CC(C(=O)N1CCN(c2ccccc2)CC1)c1ccc([N+](=O)[O-])cc1 (centres undefined)	13µM*	3%	-6%	70	0%
O=C1NC(=O)N(Cc2ccco2)C(=O)/C1=C/C=C/c1ccco1	?	1%	12%	?	2µM*
COc1ccc(C)cc1NC(=O)/C=C/c1ccc(OC)c(S(=O)(=O)N2CCOCC2)c1	5.2µM*	·	9.3µM*	-22	-11%
CCSc1ncc(Cl)c(C(=O)Nc2ccc(S(=O)(=O)N(C)c3ccccc3)cc2)n1	·	·	·	-22	13%
CC(CCc1ccc(O)cc1)NCCc1ccc(O)c(O)c1 (centres undefined)	1.5µM*	-22%	?	-14	·
CC(C)CNS(=O)(=O)c1ccc(CCC(=O)NCc2ccco2)cc1	·	-1%	-14%	-9	45µM*
Cc1ccc(S(=O)(=O)N2CCN(Cc3ccccc3)CC2)c(C)c1NS(C)(=O)=O	·	·	·	2	1%
Cc1ccc2cc(CN(C(=O)c3ccncc3)C(C)C)c(=O)[nH]c2c1	8.3µM*	3%	?	8	4%
O=C(O)Cc1c(O)ccc2ccccc12	15%	-2%	5%	2	-16%
COc1ccc(N(CC(=O)Nc2ccccc2C)S(=O)(=O)c2c(C)[nH]c(=O)[nH]c2=O)cc1	-9%	2%	-6%	-31	2%
O=C(NCCc1ccccc1F)c1ccc2c(c1)OCCO2	-25%	-3%	-22%	-99*	-10%
COC(=O)c1cc(C(=O)OC)cc(-n2c(C)cc(C(=O)CC#N)c2C)c1	·	8%	10µM*	-17	-12%
O=C(Nc1ccccc1N1CCCCC1)c1ccc(Cl)c([N+](=O)[O-])c1	6%	-8%	-26%	25	2%
C[C@H](NC(=O)[C@@H]1CSC2c3ccccc3C(=O)N21)C(=O)NC1CCCC1 (some centres undefined)	-13%	·	-17%	10	-1%
COc1ccc(NCC(=O)N/N=C/C=C\c2ccccc2)cc1	2.6µM*	?	16%	-23	8%
Cc1nc([N+](=O)[O-])c(SCC(N)=O)n1Cc1ccccc1	28%	4%	-5%	-32	0%
COc1ccc(OC)c(C(=O)NC(CC(N)=O)c2ccc(N3CCN(c4ccccn4)CC3)c([N+](=O)[O-])c2)c1 (centres undefined)	8%	7%	33%	-3	-2%
CCOc1ccc(NC(=O)Cn2c(=O)n(CC(=O)NCc3ccccc3Cl)c(=O)c3sccc32)cc1	·	·	·	8	-2%
O=c1ccccn1CCOc1ccccc1Cl	1%	1%	27%	104	-7%
CCCNC(=O)c1ccc2nc(-c3ccccc3)c(-c3ccccc3)nc2c1	?	-3%	5.2µM*	30	-12%
